Reference: PubChem BioAssay
Activity calls are given as the source filed them.

Experiments:
[1] = test system: Human papillomavirus type 1a protein E7 (residues 44-93); assay: HPV1a E7 fragment binders on microarrays, primary screen, biochemical, small-molecule microarray, residues 44-93, 635 nm fluorescence (AID 1108); conditions: small-molecule microarray binding, fluorescence 635 nm; higher = more signal;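 also: E7 fragment applied at 1 µg/mL in TBST for 1 h at 4 C; score combines spot fluorescence with its signal to noise ratio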
[2] = modulators of HCV replicon luciferase signal, primary screen, HCV replication inhibitor project, Huh7 cells, luciferase reporter (AID 1109); conditions: 48 h, higher = more signal;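 also: huh7 hepatoma cells harbouring a luciferase neomycin HCV replicon reporter; luciferase luminescence as measure of HCV replicon replication; test concentration not given here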
[3] = target: Left-right determination factor 2 (Homo sapiens) (UniProt O00292); assay: LEFTY2 binders on small-molecule microarrays, primary screen, biochemical, small-molecule microarray, 635 nm fluorescence scan (AID 1110); conditions: LEFTY2 binding, higher = more signal
Chain of Left-right determination factor 2 (Homo sapiens) (O00292 whole entry, looked up): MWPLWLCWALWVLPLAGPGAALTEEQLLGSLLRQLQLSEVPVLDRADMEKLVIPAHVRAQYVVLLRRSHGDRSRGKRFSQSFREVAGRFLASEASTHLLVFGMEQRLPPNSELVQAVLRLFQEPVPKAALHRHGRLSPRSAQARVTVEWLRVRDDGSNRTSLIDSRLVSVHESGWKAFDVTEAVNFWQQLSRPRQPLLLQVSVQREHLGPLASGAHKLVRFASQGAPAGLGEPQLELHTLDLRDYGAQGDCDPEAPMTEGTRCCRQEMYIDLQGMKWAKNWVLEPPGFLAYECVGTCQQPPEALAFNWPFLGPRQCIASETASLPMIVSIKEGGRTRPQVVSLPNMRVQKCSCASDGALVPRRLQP

[4] = target: Calmodulin-1 (Homo sapiens) (UniProt P0DP23); assay: CALM1 binders on microarrays, EGTA buffer, profiling panel, biochemical, small-molecule microarray, Cy5-labelled CALM1 (AID 1111); conditions: Cy5-CALM1 binding fluorescence, higher = more signal;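 also: labelled calmodulin applied in Tris saline Tween buffer holding calcium plus EGTA and DTT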
[5] = target: Calmodulin-1 (Homo sapiens) (UniProt P0DP23); assay: calcium-bound CALM1 binders on microarrays, profiling panel, artefact control for SMM control-protein annotation, biochemical, small-molecule microarray, Cy5-labelled CALM1, plus calcium (AID 1112); conditions: Cy5-CALM1 binding fluorescence, higher = more signal;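 also: score merges spot fluorescence with signal to noise from triplicate slides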
[6] = small-molecule microarray binders of probe aWnt5a, primary screen, biochemical, biotinylated probe, 635/667 nm fluorescence (AID 1113); conditions: higher = more signal;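 also: score merges 667 nm fluorescence intensity with signal-to-noise per printed feature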
[7] = small-molecule microarray binders of probe aShh, primary screen, biochemical, biotinylated probe, 635/667 nm fluorescence (AID 1114); conditions: higher = more signal;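 also: probe is biotin-labelled aShh protein from a stem cell growth factor screen; measures binding of labelled protein to compounds printed on the slide; score merges feature fluorescence at 667 nm with signal-to-noise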
[8] = small-molecule microarray binders of probe aNog, primary screen, biochemical, biotinylated probe, 635/667 nm fluorescence (AID 1115); conditions: higher = more signal;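 also: probe is biotinylated aNog protein used at 0.15 µg/mL for 1 h at 4 C; z-score combines 667 nm fluorescence of each spot with its signal to noise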
[9] = target: Torsin-1A-interacting protein 1 (Homo sapiens) (UniProt Q5JTV8); assay: LAP1 binders from COS7 cell lysate, primary screen, small-molecule microarray, 635/667 nm fluorescence (AID 1116); conditions: COS7-hLAP1 lysate binding, 635 nm fluorescence, higher = more signal
Chain of Torsin-1A-interacting protein 1 (Homo sapiens) (Q5JTV8 whole entry, looked up): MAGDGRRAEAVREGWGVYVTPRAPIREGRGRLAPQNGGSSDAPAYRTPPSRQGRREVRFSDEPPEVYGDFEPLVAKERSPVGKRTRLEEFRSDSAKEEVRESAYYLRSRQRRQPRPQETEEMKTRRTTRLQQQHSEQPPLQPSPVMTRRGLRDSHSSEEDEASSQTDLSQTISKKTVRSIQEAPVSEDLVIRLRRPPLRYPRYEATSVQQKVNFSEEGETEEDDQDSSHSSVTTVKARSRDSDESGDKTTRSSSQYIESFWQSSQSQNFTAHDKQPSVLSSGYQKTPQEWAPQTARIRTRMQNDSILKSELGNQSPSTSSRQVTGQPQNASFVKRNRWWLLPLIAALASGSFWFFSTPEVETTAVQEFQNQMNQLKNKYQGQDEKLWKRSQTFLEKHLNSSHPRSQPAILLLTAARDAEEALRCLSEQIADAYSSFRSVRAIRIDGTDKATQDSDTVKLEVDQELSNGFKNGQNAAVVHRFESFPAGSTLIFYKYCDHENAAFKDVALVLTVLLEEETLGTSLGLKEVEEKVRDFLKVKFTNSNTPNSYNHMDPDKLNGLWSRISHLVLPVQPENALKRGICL

[10] = target: Alpha-bungarotoxin (Bungarus multicinctus) (UniProt P60615); assay: alpha-bungarotoxin binders on microarray, profiling panel, artefact control for SMM control protein annotation, biochemical, small-molecule microarray, Alexa647 label, 635/667 nm fluorescence (AID 1117); conditions: alpha-BTX-A647 binding fluorescence, higher = more signal
Chain of Alpha-bungarotoxin (Bungarus multicinctus) (P60615 whole entry, looked up): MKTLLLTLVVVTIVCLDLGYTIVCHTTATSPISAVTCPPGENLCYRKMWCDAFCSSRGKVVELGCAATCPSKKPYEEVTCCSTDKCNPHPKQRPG

Albumin (Bos taurus) = Albumin (Bos taurus) (UniProt P02769); assay: bovine serum albumin binders on microarray, profiling panel, artefact control for SMM control protein annotation, biochemical, small-molecule microarray, Alexa647 label, 635/667 nm fluorescence (AID 1118); conditions: BSA-A647 binding, fluorescence 635 nm, higher = more signal;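 also: score merges 667 nm emission intensity and signal-to-noise per printed compound spot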
Chain of Albumin (Bos taurus) (P02769 whole entry, looked up): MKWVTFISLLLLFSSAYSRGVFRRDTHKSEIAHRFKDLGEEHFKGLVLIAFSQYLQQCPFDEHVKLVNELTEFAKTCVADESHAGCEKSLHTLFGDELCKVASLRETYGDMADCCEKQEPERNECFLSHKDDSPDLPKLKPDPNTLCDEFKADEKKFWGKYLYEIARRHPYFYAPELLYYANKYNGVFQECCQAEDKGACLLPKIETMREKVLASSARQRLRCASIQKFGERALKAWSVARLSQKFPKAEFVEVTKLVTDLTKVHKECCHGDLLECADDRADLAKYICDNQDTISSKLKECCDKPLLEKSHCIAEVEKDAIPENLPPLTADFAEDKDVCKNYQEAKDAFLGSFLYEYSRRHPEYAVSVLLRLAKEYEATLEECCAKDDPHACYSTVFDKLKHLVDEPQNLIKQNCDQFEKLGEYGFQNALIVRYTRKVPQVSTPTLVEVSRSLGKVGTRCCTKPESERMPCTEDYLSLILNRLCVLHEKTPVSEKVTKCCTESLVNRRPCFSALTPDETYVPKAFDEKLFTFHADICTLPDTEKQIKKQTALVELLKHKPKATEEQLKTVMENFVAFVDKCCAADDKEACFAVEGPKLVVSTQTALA

[11] = small-molecule microarray binders of probe aXIP, primary screen, biochemical, NeuroSMM set, 635/667 nm fluorescence (AID 1119); conditions: higher = more signal, called active from +8 up or from −8 down;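 also: probe is the protein aXip251-270 applied at 1 µg/mL to compound-printed slides; binding of probe to printed compounds measured as 667 nm fluorescence plus signal to noise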
[12] = small-molecule binders of probe aNOTCH3, primary screen, biochemical, small-molecule microarray, 635/667 nm fluorescence (AID 1120); conditions: higher = more signal;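 also: probe is a biotin-tagged antibody raised against NOTCH3 rather than NOTCH3 protein; score merges spot fluorescence near 667 nm with spot signal to noise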
[13] = small-molecule binders of probe aNOTCH2, primary screen, biochemical, small-molecule microarray, 635/667 nm fluorescence (AID 1121); conditions: higher = more signal;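 also: score merges feature fluorescence read at 667 nm with its signal to noise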
[14] = target: Carbonic anhydrase 2 (Homo sapiens) (UniProt P00918); assay: CAII small-molecule binders, profiling panel, biochemical, small-molecule microarray, Alexa647-labelled CAII (AID 1122); conditions: CAII-A647 binding fluorescence, higher = more signal
[15] = COS7 lysate on small-molecule microarray, probe aHis, 635 nm (AID 1123); conditions: COS7 cell lysate, fluorescence, higher = more signal;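 also: z-score combines 667nm fluorescence intensity with signal-to-noise per printed compound spot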
[16] = compound binding in COS7 lysate, probe aLAP1, primary screen, cell lysate, small-molecule microarray (AID 1124); conditions: probe aLAP1, fluorescence, higher = more signal;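 also: lysate comes from COS7 cells expressing LAP1 and is applied at 0.3 µg/mL; score merges spot fluorescence near 667 nm with signal-to-noise over triplicate slides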
Sam68 (KHDRBS1) = assay: Sam68 small-molecule binders, primary screen, biochemical, small-molecule microarray, 635 nm fluorescence (AID 1125); conditions: small-molecule microarray binding, higher = more signal;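 also: score merges 667 nm channel intensity with signal to noise over triplicate slides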
[17] = test system: Chordin-like protein 2 (CHRDL2); assay: CHRDL2 small-molecule binders, primary screen, biochemical, small-molecule microarray, 635 nm fluorescence (AID 1126); conditions: small-molecule microarray binding, fluorescence 635 nm; higher = more signal;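 also: printed compound slides probed with Chrdl2 protein at 4 µg/mL for 1 h at 4 C; score merges 667 nm emission intensity with signal to noise over three replicate slides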
[18] = target: Concanavalin-A (Canavalia ensiformis) (UniProt P02866); assay: ConA small-molecule binders, primary screen, artefact control for SMM control protein annotation, biochemical, small-molecule microarray, Alexa647 label, 635 nm (AID 1127); conditions: ConA-A647 binding fluorescence, higher = more signal;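 also: z combines 667 nm emission intensity with signal-to-noise across three replicate slides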
Chain of Concanavalin-A (Canavalia ensiformis) (P02866 whole entry, looked up): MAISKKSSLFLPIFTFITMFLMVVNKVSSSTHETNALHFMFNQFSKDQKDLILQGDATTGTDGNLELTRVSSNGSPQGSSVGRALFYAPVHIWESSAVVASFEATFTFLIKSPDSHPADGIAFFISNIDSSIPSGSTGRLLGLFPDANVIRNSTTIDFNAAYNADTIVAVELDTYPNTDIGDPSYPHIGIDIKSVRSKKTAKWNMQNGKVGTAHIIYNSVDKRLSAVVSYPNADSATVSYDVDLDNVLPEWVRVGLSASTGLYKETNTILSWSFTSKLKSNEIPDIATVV

Row | Compound | composite z-score [1] | z-score [2] | composite z-score [3] | composite z-score [4] | composite z-score [5] | composite z-score [6] | composite z-score [7] | composite z-score [8] | composite z-score [9] | composite z-score [10] | composite z-score (Albumin (Bos taurus)) | composite Z-score [11] | composite z-score [12] | composite z-score [13] | composite z-score [14] | composite z-score [15] | composite z-score [16] | composite z-score (Sam68 (KHDRBS1)) | composite z-score [17] | composite z-score [18]
1 | CC(=O)OC[C@H]1O[C@H](CC=NOC[C@@H](C)[C@H](OCc2ccccc2)C(C)C)C=C[C@@H]1OC(C)=O | 0.16 | -0.854 | 0.455 | -0.47 | -0.499 | 0.0437 | -0.186 | -0.526 | -0.698 | -0.164 | -0.428 | 0.156 (inactive) | -0.0773 | -0.11 | -0.253 | 0.043 | -0.223 | 0.377 | 0.186 | -0.182
2 | CO[C@H]1COC(=O)[C@H](C)COC(=O)CC=C[C@@H](C)[C@H](OC)COC(=O)CC=C[C@@H]1C | -0.797 | -0.265 | 1.15 | -0.556 | -1.28 | -0.0944 | -0.0709 | -0.158 | -0.0635 | -0.289 | -0.991 | -0.222 (inactive) | -0.132 | -0.164 | -0.405 | -0.602 | -0.142 | -0.0288 | 1.4 | 0.184
3 | CC(C)OC(=O)C=C1C[C@@H](c2ccc(C#N)cc2)O[C@@H](c2ccc(C#N)cc2)O1 | 1.45 | -2.19 | 0.701 | 0.857 | 0.621 | 0.178 | 0.0875 | 0.229 | 1.22 | 1.09 | 0.992 | 0.914 (inactive) | 0.725 | 0.0186 | 0.693 | 3.07 | 0.148 | 1.32 | -0.595 | 1.15
4 | COCCCNC(=O)[C@@]1(C)c2ccccc2C(=O)N(Cc2ccc(OC(F)(F)F)cc2)[C@H]1c1ccc(CO)cc1 | -1.56 | -0.302 | -0.738 | -0.579 | 0.751 | -0.109 | -0.2 | -0.546 | -0.668 | -1.16 | -0.881 | -0.17 (inactive) | -0.271 | -0.0836 | 0.174 | 0.125 | 0.884 | -1.22 | -0.654 | -0.836
5 | C=CCC(OC(C)=O)[C@@H]1[C@@H](N(Cc2cc3ccccc3o2)C(=O)Cc2ccc(F)cc2)c2cc(OCCCO)ccc2N1C(=O)Cc1ccc(OC)cc1 (stereo not given in full) | -1.07 | -1.14 | -0.0691 | -0.481 | -0.435 | -0.236 | 0.14 | 0.0234 | 0.158 | 0.286 | 0.323 | -0.353 (inactive) | -0.0932 | -0.178 | -0.446 | -0.372 | -0.374 | -0.243 | 0.448 | -0.437
6 | CC(C)NC(=O)[C@@]1(c2ccc([N+](=O)[O-])cc2)CC(=O)N(CC23CC4CC(CC(C4)C2)C3)[C@@H]1c1ccc(CO)cc1I | 1.36 | -3.4 | 0.0161 | 0.613 | 0.273 | -0.0107 | 0.0796 | -0.41 | 0.981 | 0.442 | -0.0212 | 0.567 (inactive) | 0.299 | 0.23 | 0.241 | 0.997 | 1.04 | 1.27 | 0.111 | 0.93
7 | C[C@H](c1ccccc1)N1C(=O)[C@H]2[C@H]3[C@H](O)[C@H](O)CC(=O)[C@@H]3CC[C@H]2C1=O | -0.81 | -1.22 | 0.417 | -0.229 | -0.465 | -0.0495 | -0.237 | 0.0638 | -0.0506 | 0.3 | 0.493 | 0.17 (inactive) | 0.148 | -0.114 | 0.496 | 0.13 | 0.876 | -0.0681 | 0.604 | 0.162
8 | O=C1O[C@@H](c2ccccc2)[C@@H](c2ccccc2)N2[C@@H](c3ccccc3OCCO)[C@]3(C(=O)Nc4ccc(C#CCCO)cc43)[C@@H](C(=O)O)[C@H]12 | 1.42 | -1.99 | -0.28 | 1.04 | 0.734 | 0.385 | 0.633 | 1.32 | 1.17 | 2.53 | 0.682 | 0.215 (inactive) | 1.14 | 0.473 | 0.58 | 1.51 | 0.133 | 1.2 | 0.553 | 1.15
9 | CCCCCCc1nc(CCCc2cc3c(c(CCCCCC)n2)[Si](C(C)C)(C(C)C)O[C@H]3c2ccccc2)cc2c1[Si](C(C)C)(C(C)C)O[C@H]2c1ccccc1 | 0.15 | -0.904 | 0.109 | 0.146 | -0.021 | -0.148 | -0.0626 | -0.213 | -0.0561 | 0.181 | -0.27 | 0.248 (inactive) | -0.0284 | -0.14 | -0.156 | -0.0088 | -0.0919 | -0.14 | -0.0538 | 0.314
10 | CCCCCN1CC=CC23O[C@@H]4C=CCOC(=O)[C@@H]4[C@H]2C(=O)N(CCCCCCO)[C@@H]3C1=O (stereo not given in full) | -0.276 | 0.417 | -2 | -0.284 | 0.168 | -0.0417 | 0.0796 | 0.293 | 1.9 | -0.729 | 0.798 | 0.401 (inactive) | -0.306 | -0.0811 | 0.81 | 0.629 | 0.902 | -0.662 | -1.21 | -0.367
11 | Cc1ccc(S[C@]2(C(=O)O)CC(=O)N(Cc3ccccc3)[C@@H]2c2ccc(CO)cc2I)cc1 | 0.34 | -1.45 | -0.891 | -0.0405 | -0.0584 | -0.118 | -0.206 | -0.409 | -0.192 | 0.823 | 0.258 | -0.523 (inactive) | -0.206 | -0.13 | 0.701 | 0.921 | 0.223 | 0.21 | 0.347 | 0.883
